# Several values for one entry are separate records, joined by “and”; a condition that tells them apart may be missing. Equal values may be shown once. Inconclusive results are not listed. Where a call stands in place of a potency, no number is given. Activity calls are given as the source filed them. Unless noted, the call rests on the fitted dose curve. Bridge positions count the residues as written; N and C are the ends. Square brackets hold non-standard residues; d marks the D form. Peptide text beside a SMILES is read from it. * marks the point of attachment. ξ: configuration not given here. Octanoyl(6-Me) = CCC(C)CCCCC(=O)*; ξThr(3R) = C[C@@H](O)C(N)C(=O)O; dDab = NCC[C@@H](N)C(=O)O; Dab = NCC[C@H](N)C(=O)O
# Columns and labels:
# [1] = qHTS profiling of the MIPE4 collection as inhibitors of Plasmodium falciparum (3D7) proliferation (AID 743344; call rule not given here); conditions: P. falciparum 3D7 in erythrocytes, SYBR Green DNA fluorescence, 72 h; at 28.5 µM unless noted
# Summary of the method: (§1)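 Parasite DNA was quantified by SYBR Green I fluorescence (ex 485, em 535 nm) after overnight lysis in saponin/Triton buffer at room temperature. Cultures at 0.3% parasitemia and 2.5% hematocrit were first exposed to compound for 72 h at 37 C; signals were normalised to artemisinin (0.29 uM) and vehicle wells.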
# [2] = qHTS profiling of the MIPE4 collection as inhibitors of Plasmodium falciparum (DD2) proliferation (AID 743345; call rule not given here); conditions: P. falciparum Dd2 in erythrocytes, SYBR Green DNA, 72 h; at 28.5 µM unless noted
# Summary of the method: as §1
# [3] = qHTS profiling of the MIPE4 collection as inhibitors of Plasmodium falciparum (HB3) proliferation (AID 743347; call rule not given here); conditions: P. falciparum HB3 in erythrocytes, SYBR Green DNA, 72 h; at 28.5 µM unless noted
# Summary of the method: as §1
# [4] = qHTS for Inhibitors of the Functional Ribonucleoprotein Complex (vRNP) of Lassa (LASV) Arenavirus: LASV Primary Screen - GLuc reporter signal (AID 1347082; calls by dose curve; tested in HEK293 reporter line; further: nearly all actives have a fitted effect of over 60% in size)
# [5] = qHTS for Inhibitors of the Functional Ribonucleoprotein Complex (vRNP) of Lassa (LASV) Arenavirus: Viability assay - alamar blue signal for LASV Primary Screen (AID 1347083; calls by dose curve; tested in HEK293 reporter line; further: nearly all actives have a fitted effect of over 80% in size; further: potency means the concentration at half of the fitted maximal effect)
# [6] = target: Nucleoprotein (Lymphocytic choriomeningitis virus (strain Armstrong)) (UniProt P09992); test: qHTS for Inhibitors of the Functional Ribonucleoprotein Complex (vRNP) of Lymphocytic Choriomeningitis Arenaviruses (LCMV): LCMV Primary Screen - GLuc reporter signal (AID 1347086); further: nearly all actives have a fitted effect of over 70% in size; further: potency means the concentration at half of the fitted maximal effect
# Chain of Nucleoprotein (Lymphocytic choriomeningitis virus (strain Armstrong)) (P09992 whole entry, looked up): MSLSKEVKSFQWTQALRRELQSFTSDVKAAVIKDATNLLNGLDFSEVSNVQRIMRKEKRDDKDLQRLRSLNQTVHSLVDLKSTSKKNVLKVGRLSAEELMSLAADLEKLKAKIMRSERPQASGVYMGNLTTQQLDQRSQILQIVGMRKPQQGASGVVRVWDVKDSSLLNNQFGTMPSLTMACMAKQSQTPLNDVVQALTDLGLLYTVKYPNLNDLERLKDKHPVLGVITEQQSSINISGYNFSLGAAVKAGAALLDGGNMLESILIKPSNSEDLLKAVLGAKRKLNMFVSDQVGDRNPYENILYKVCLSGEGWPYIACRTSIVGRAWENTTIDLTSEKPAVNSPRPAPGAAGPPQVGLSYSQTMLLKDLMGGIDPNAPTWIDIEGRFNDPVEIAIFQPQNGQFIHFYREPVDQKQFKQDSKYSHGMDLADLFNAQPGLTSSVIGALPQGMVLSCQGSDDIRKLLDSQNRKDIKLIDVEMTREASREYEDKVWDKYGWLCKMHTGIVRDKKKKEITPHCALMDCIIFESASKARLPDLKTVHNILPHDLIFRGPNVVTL
# [7] = Cytotoxicity counterscreen for inhibitors of SARS-CoV-2 cell entry (AID 1645845); further: nearly all actives have a fitted effect of over 50% in size
# Summary of the method: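 Counterscreen run in the same HEK293-ACE2 line as the pseudotyped-particle entry assay, without particles. Viability after 48 h at 37 C was read as ATP luminescence, scaled between cell-containing and cell-free wells.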
# [8] = Primary qHTS to identify inhibitors of SARS-CoV-2 cell entry (AID 1645846); conditions: activity change, negative = inhibition: at 57.1 µM (top of the series) unless noted; further: nearly all actives have a fitted effect of over 45% in size; further: potency means the concentration at half of the fitted maximal effect
# Summary of the method: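 Data are normalized to wells receiving SARS-CoV-2-S pseudoparticles and those given bald particles. Entry signal was luciferase luminescence in stable hACE2 Expi293F cells, 48 hr post-infection, after 1 hr compound pretreatment.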
# CRL-7250 = normal cell line; test: qHTS assay to identify novel small-molecules to repurpose for Merkel cell carcinoma treatment (AID 1296009; active means well fitted curve in the direction sought with a large enough effect; an effect the other way counts as inactive or inconclusive; further: nearly all actives have a fitted effect of over 60% in size); conditions: MCC and control cell lines, CellTiter-Glo viability, 72 h; series mostly up to 92 µM
# Summary of the method: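 Dose-response viability screen; 72 hr exposure at 37 degree celsius; CellTiter-Glo added, 10 min room temperature, luminescence read; RLUs scaled between no-cell and DMSO wells.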
# [9] = qHTS for Inhibitors of the Functional Ribonucleoprotein Complex (vRNP) of Lymphocytic Choriomeningitis Arenaviruses (LCMV): Viability assay - alamar blue signal for LCMV Primary Screen (AID 1347085; calls by dose curve; tested in HEK293 reporter line; further: nearly all actives have a fitted effect of over 80% in size; further: potency means the concentration at half of the fitted maximal effect)
# [10] = Confirmatory qHTS for activators (rescue) of SARS-CoV-2 Cytopathic Effect (CPE) (AID 1508606); further: potency means the concentration at half of the fitted maximal effect; nearly all actives have a fitted effect of over 70% in size
# [11] = Primary qHTS for Huh7 cytotoxicity: counterscreen for inhibitors of MERS-S pseudotyped particle cell entry (AID 1479147); conditions: outcome: dose series up to 57.1 µM unless noted
# [12] = Primary qHTS for inhibitors of MERS-S pseudo-typed particle cell entry (AID 1479149); further: nearly all actives have a fitted effect of over 60% in size
# [13] = Primary qHTS for Vero E6 cytotoxicity: counterscreen for inhibitors of SARS-S pseudo-typed particle cell entry (AID 1479150); conditions: outcome: dose series up to 57.1 µM unless noted
# [14] = target: Alpha-galactosidase (Coffea arabica) (UniProt Q42656); test: Counterscreen for Glucocerebrosidase Inhibitors: qHTS Assay for Coffee Bean alpha-Galactosidase at pH 4.5 (AID 957; active means well fitted curve in the direction sought with a large enough effect; an effect the other way counts as inactive or inconclusive)
# Chain of Alpha-galactosidase (Coffea arabica) (Q42656 whole entry, looked up): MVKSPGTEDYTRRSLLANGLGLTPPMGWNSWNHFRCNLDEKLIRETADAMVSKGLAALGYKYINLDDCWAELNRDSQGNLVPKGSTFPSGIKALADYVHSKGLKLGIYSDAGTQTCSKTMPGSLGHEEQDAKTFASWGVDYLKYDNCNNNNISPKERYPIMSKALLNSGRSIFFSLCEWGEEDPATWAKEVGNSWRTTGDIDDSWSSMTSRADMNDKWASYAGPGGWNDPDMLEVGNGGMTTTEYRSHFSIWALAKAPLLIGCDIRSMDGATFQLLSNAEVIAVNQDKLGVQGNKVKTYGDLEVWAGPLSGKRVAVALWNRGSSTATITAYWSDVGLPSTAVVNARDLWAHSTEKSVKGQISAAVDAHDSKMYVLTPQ
# Summary of the method: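 Enzyme is added first (2 nM final), then compounds titrated from 0.7 nM to 77 uM, then 80 uM 4-methylumbelliferyl alpha-D-galactopyranoside; after 20 min at room temperature a pH 10 NaOH/glycine stop precedes fluorescence reading at 365/440 nm.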
# [15] = target: Alpha-galactosidase (Coffea arabica) (UniProt Q42656); test: Counterscreen for Glucocerebrosidase Inhibitors: qHTS Assay for Coffee Bean alpha-Galactosidase at pH 5.9 (AID 998; active means well fitted curve in the direction sought with a large enough effect; an effect the other way counts as inactive or inconclusive)
# Summary of the method: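 Enzyme 2 nM + cpd (0.7 nM–77 uM titration) + 4-MU-alpha-Gal 80 uM, pH 5.9 citrate/Tween-20, RT 20 min, NaOH/glycine stop pH 10, fluor 365/440. Normalized to no-enzyme and full-activity controls; Hill-fit AC50.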
# [16] = target: Nuclear receptor subfamily 1 group I member 3 (Homo sapiens) (UniProt Q14994); test: Primary qHTS for antagonist of constitutive androstane receptor (CAR) against the NCATS DSHEA and TCM libraries (AID 1794836; active means well fitted curve in the direction sought with a large enough effect; an effect the other way counts as inactive or inconclusive;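 further: HepG2 cells stably expressing hCAR with CYP2B6 luciferase reporter stimulated by CITCO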)
# Chain of Nuclear receptor subfamily 1 group I member 3 (Homo sapiens) (Q14994 whole entry, looked up): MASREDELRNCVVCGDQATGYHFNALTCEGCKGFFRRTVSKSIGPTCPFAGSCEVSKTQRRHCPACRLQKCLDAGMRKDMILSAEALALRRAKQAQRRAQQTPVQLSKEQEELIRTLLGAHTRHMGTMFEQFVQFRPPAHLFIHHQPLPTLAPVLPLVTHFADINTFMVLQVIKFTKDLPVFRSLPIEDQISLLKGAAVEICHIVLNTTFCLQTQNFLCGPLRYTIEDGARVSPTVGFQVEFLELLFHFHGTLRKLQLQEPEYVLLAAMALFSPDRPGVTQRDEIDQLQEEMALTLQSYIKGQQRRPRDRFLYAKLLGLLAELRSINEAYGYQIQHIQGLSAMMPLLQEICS
# Summary of the method: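 HepG2-CYP2B6-hCAR cells, attached 5 h, given compounds plus CITCO agonist […], incubated 24 h at 37 C. Luciferase luminescence read, multiplexed with CellTiter-Fluor viability (Ex/Em 405/540 nm).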
smiles,measurement,setting,value
NC1=N[C@H]2[C@H](CS[C@H]2CCCCC(=O)O)N1,"parasite growth, % of DMSO control",[1],88.8% [at 9.64 µM]
same,"parasite growth remaining, % of DMSO control (lower = more inhibition)",[2],94.1% [at 9.64 µM]
same,"growth, % of control",[3],44.4% [at 9.64 µM]
same,Potency,[4],inactive
same,Potency,[5],inactive
same,Potency,[6],inactive
same,Potency,[7],inactive
same,"activity change, negative = inhibition",[8],-19.4% [at 27.1 µM]
same,Potency,CRL-7250,inactive
CCC(C)CCCCC(=O)N[C@@H](CCN)C(=O)NC(C(=O)N[C@H](CCN)C(=O)N[C@@H]1CCNC(=O)C([C@@H](C)O)NC(=O)[C@@H](CCN)NC(=O)[C@@H](CCN)NC(=O)[C@@H](CC(C)C)NC(=O)[C@H](Cc2ccccc2)NC(=O)[C@H](CCN)NC1=O)[C@@H](C)O (stereo partly drawn) ({Octanoyl(6-Me)}-[Dab][ξThr(3R)][dDab][dDab][Dab]F[dL][dDab][dDab][ξThr(3R)]; lactam 4-C),Potency,[4],inactive
same,Potency,[8],inactive
same,Potency,CRL-7250,inactive
CCCCOc1ccc(C(=O)Nc2ccc(F)cc2F)cc1,Potency,[4],inactive
same,Potency,[6],inactive
same,Potency,[8],inactive
same,Potency,CRL-7250,inactive
CC1(C)CC(O)CC(C)(C)N1[O],"parasite growth, % of DMSO control",[1],99.3%
same,"parasite growth remaining, % of DMSO control (lower = more inhibition)",[2],97.3%
same,"growth, % of control",[3],60.2%
same,Potency,[4],inactive
same,Potency,[5],inactive
same,Potency,[6],inactive
same,Potency,CRL-7250,inactive
C[C@@H]1CN(Cc2ccc(F)cc2)[C@@H](C)CN1C(=O)c1cc2c(C(=O)C(=O)N(C)C)cn(C)c2cc1Cl,Potency,[4],inactive
same,Potency,[6],30.6 µM (active)
same,Potency,[7],inactive
same,Potency,CRL-7250,inactive
COc1cccc(Nc2c(C(N)=O)cnc3c(C)cc(S(=O)(=O)c4cccc(C(=O)N(C)C)c4)cc23)c1,Potency,[5],21.1 µM (active)
same,Potency,[9],13.3 µM (active)
same,Potency,[6],16.8 µM (active)
same,Potency,[7],inactive
same,Potency,[8],inactive
same,Potency,CRL-7250,inactive
CC(C)c1cnn2c(NCc3ccccc3)cc(NCCCCCCN)nc12,Potency,[5],1.93 µM (active)
same,Potency,[9],1.09 µM (active)
same,Potency,[6],1.53 µM (active)
same,Potency,[10],10 µM (active)
same,Potency,[8],22.4 µM (active)
same,Potency,CRL-7250,inactive
CCCc1nc(C(C)(C)O)c(C(=O)O)n1Cc1ccc(-c2ccccc2-c2nn[nH]n2)cc1,Potency,[4],inactive
same,Potency,[9],inactive
same,Potency,[6],inactive
same,outcome,[11],inactive
same,Potency,[12],inactive
same,outcome,[13],inactive
same,Potency,[7],inactive
same,"activity change, negative = inhibition",[8],-8.69% and -17.9%
same,Potency,CRL-7250,inactive
O=C1NC(=O)C(=Cc2cccc(C(F)(F)F)c2)S1,Potency,[5],13.7 µM (active)
same,Potency,CRL-7250,inactive
NC(=O)c1cccc(-c2cccc(OC(=O)NC3CCCCC3)c2)c1,"parasite growth, % of DMSO control",[1],81%
same,"parasite growth remaining, % of DMSO control (lower = more inhibition)",[2],98%
same,Potency,[5],4.32 µM (active)
same,Potency,[9],8.63 µM (active)
same,Potency,[6],6.85 µM (active)
same,Potency,[7],inactive
same,Potency,CRL-7250,inactive
Cc1c(NC(=O)c2ccc(C(C)(C)C)cc2)cccc1-c1cn(C)c(=O)c(Nc2ccc(C(=O)N3CCOCC3)cc2)n1,Potency,[4],inactive
same,Potency,[5],inactive
same,Potency,[6],inactive
same,Potency,[7],inactive
same,Potency,[8],inactive
same,Potency,CRL-7250,inactive
O=C(Nc1ccccc1)Nc1ccc(-c2ccc(C(=O)[C@H]3CCC[C@H]3C(=O)O)cc2)cc1,Potency,[9],inactive
same,Potency,CRL-7250,inactive
COc1ccc2c(c1)c(C1=C(c3c[nH]c4ccccc34)C(=O)NC1=O)cn2CCCN(C)C,Potency,[5],0.485 µM (active)
same,Potency,CRL-7250,inactive
Nc1ncnc2c1ncn2[C@@H]1O[C@H](CO)[C@@H](O)[C@@H]1O,Potency,[4],inactive
same,Potency,[5],inactive
same,Potency,[6],inactive
same,Potency,[7],inactive
same,Potency,[8],28.2 µM (active)
same,Potency,CRL-7250,inactive
NC(=O)c1ccc2nc(-c3ccc(Oc4ccc(Cl)cc4)cc3)[nH]c2c1,Potency,[5],0.769 µM (active)
same,Potency,[6],inactive
same,Potency,CRL-7250,inactive
CN(C)CC[C@H](c1ccc(Cl)cc1)c1ccccn1,outcome,[14],inactive
same,outcome,[15],inactive
same,Potency,[4],inactive
same,Potency,[9],inactive
same,Potency,[6],inactive
same,Potency,CRL-7250,inactive
Nc1ncnc2ccccc12,Potency,[5],15.3 µM (active)
same,Potency,[9],12.2 µM (active)
same,Potency,[6],24.3 µM (active)
same,Potency,[7],inactive
same,"activity change, negative = inhibition",[8],2.32%
same,Potency,CRL-7250,inactive
O=c1cc(-c2cccc3c2Sc2ccccc2S3)oc(N2CCOCC2)c1,Potency,[4],inactive
same,Potency,[6],inactive
same,Potency,[10],3.55 µM (active)
same,Potency,CRL-7250,inactive
Cc1cc2nc3c(=O)[nH]c(=O)nc-3n(CC(O)C(O)C(O)CO)c2cc1C (stereo unspecified),Potency,[4],inactive
same,Potency,[5],inactive
same,Potency,[7],inactive
same,Potency,[8],inactive
same,Potency,[16],inactive
same,Potency,CRL-7250,inactive
COc1cc(N2CCC(C(N)=O)CC2)ccc1Nc1nc(N)c(Cl)c(Nc2ccccc2S(=O)(=O)C(C)C)n1,Potency,[5],12.2 µM (active)
same,Potency,[9],1.72 µM (active)
same,Potency,[6],0.769 µM (active)
same,Potency,CRL-7250,inactive
CCCCCCCCCCCC1=C(O)C(=O)C=C(O)C1=O,Potency,[5],4.85 µM (active)
same,Potency,[7],inactive
same,Potency,CRL-7250,inactive
CN(CC(=O)N(Cc1ccc(C2CCCCC2)cc1)c1ccc(C(=O)O)c(O)c1)S(=O)(=O)c1c(F)c(F)c(F)c(F)c1F,Potency,[4],inactive
same,Potency,[5],27.3 µM (active)
same,Potency,[6],inactive
same,Potency,[7],inactive
same,"activity change, negative = inhibition",[8],-15.1%
same,Potency,CRL-7250,inactive
COC(=O)[C@H](CCCN=C(N)N)NS(=O)(=O)c1ccc(C)cc1,Potency,[4],inactive
same,Potency,[9],17.2 µM (active)
same,Potency,[7],inactive
same,"activity change, negative = inhibition",[8],-0.183%
same,Potency,CRL-7250,inactive

# From PubChem BioAssay (NCATS)
